From the supplement of paper PMC6555819

Experiments:
Assay in all cases: PBM binding z-score (relative to random genomic background probes); higher = stronger binding; sequences stand for … in GC…GCGATTGACAGCGTAGAATGAAGG
[1] = test system: FXR:RXRa (NR concentration 270 nM, RXRa partner concentration 90 nM)
Method in brief: (§1)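 Ligand-free nuclear receptor dimers were bound for 1 h to custom Agilent 4×180K protein-binding microarrays. Detection used antibodies against each partner (one per run). Binding z-scores rest on regression-normalized fluorescence, with random background probes as the reference.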

[2] = test system: LXRa:RXRa (NR concentration 270 nM, RXRa partner concentration 90 nM)
Method in brief: as §1

[3] = test system: LXRa homodimer (NR concentration 270 nM)
Method in brief: as §1

[4] = test system: LXRb:RXRa (NR concentration 270 nM, RXRa partner concentration 90 nM)
Method in brief: as §1

[5] = test system: LXRb homodimer (NR concentration 270 nM)
Method in brief: as §1

[6] = test system: PPARa:RXRa (NR concentration 270 nM, RXRa partner concentration 90 nM)
Method in brief: as §1

[7] = test system: PPARg:RXRa (NR concentration 180 nM, RXRa partner concentration 90 nM)
Method in brief: as §1

[8] = test system: PPARg:RXRa 270nM:90nM, anti-RXR (NR concentration 270 nM, RXRa partner concentration 90 nM)
Method in brief: as §1

[9] = test system: PPARg:RXRa 30nM:10nM, anti-RXR (NR concentration 30 nM, RXRa partner concentration 10 nM)
Method in brief: as §1

[10] = test system: PPARg:RXRa 90nM:30nM, anti-RXR (NR concentration 90 nM, RXRa partner concentration 30 nM)
Method in brief: as §1

[11] = test system: PPARg:RXRa DBDmut IVT, anti-RXR (DBD mutation: RXRa K156A/R161A, NR concentration 270 nM, RXRa partner concentration 90 nM)
Method in brief: as §1

[12] = test system: PPARg:RXRa IVT, anti-PPARg (NR concentration 270 nM, RXRa partner concentration 90 nM)
Method in brief: as §1

[13] = test system: PPARg DBDmut:RXRa IVT, anti-PPARg (DBD mutation: PPARg1 K132A/R137A, NR concentration 270 nM, RXRa partner concentration 90 nM)
Method in brief: as §1

[14] = test system: PPARg DBDmut IVT, anti-PPARg (DBD mutation: PPARg1 K132A/R137A, NR concentration 270 nM)
Method in brief: as §1

[15] = test system: PPARg homodimer (NR concentration 180 nM)
Method in brief: as §1

[16] = test system: PXR:RXRa (NR concentration 270 nM, RXRa partner concentration 90 nM)
Method in brief: as §1

[17] = test system: PXR homodimer (NR concentration 270 nM)
Method in brief: as §1

[18] = test system: RARa:RXR (NR concentration 270 nM, RXRa partner concentration 90 nM)
Method in brief: as §1

[19] = test system: RARa homodimer (NR concentration 270 nM)
Method in brief: as §1

[20] = test system: RARb:RXRa (NR concentration 270 nM, RXRa partner concentration 90 nM)
Method in brief: as §1

Sequence	PBM binding z-score [1]	PBM binding z-score [2]	PBM binding z-score [3]	PBM binding z-score [4]	PBM binding z-score [5]	PBM binding z-score [6]	PBM binding z-score [7]	PBM binding z-score [8]	PBM binding z-score [9]	PBM binding z-score [10]	PBM binding z-score [11]	PBM binding z-score [12]	PBM binding z-score [13]	PBM binding z-score [14]	PBM binding z-score [15]	PBM binding z-score [16]	PBM binding z-score [17]	PBM binding z-score [18]	PBM binding z-score [19]	PBM binding z-score [20]
TCATCTAGGTAAACAGGTGAAAGTCCGTAAGTTA	1.02	0.956	0.17	1.04	0.174	2.4	3.14	3.94	3.92	3.86	4.8	5.11	1.31	1.14	0.609	0.409	0.487	0.888	0.849	0.534
TCTGCTAGGTCAGTTGGTCGGCTAACGAGCTGCC	0.77	0.605	-0.503	0.189	0.554	1.17	-0.329	1.54	1.35	1.7	2.4	2.52	-0.323	0.245	-0.547	-0.0242	-0.996	0.254	-0.776	3.2
GCAGACAGGGGAAACGCAGGTAACTCAGGGTGGC	-0.526	-0.555	-0.616	-0.597	-1.27	-0.505	0.299	-0.604	-1.01	-0.89	-0.682	-0.536	0.0572	-0.175	-1.42	-0.626	-0.571	-0.366	-1.03	-0.337
TCTATTTGTTGATTAGGGCAACCGAAACAGCGGA	0.7	0.785	0.435	0.575	1.08	0.93	0.259	2.04	3.98	2.81	1.93	1.79	1.53	1.99	1.59	0.675	0.358	0.837	1.13	1.09
GGATCGAGGGCATTCGAGTTGATAGCATGGCGAT	0.788	1.56	-0.155	-0.0829	-0.428	1.47	0.73	0.681	-0.121	0.313	2.58	2.38	-0.372	-0.843	0.175	3.64	1.17	1.16	-0.556	1.83
TCGAGTAGGTTAGTCGGGGCAATCAGCCAACATA	0.297	-0.165	-0.263	0.224	-1.01	0.796	0.0628	0.946	1.01	0.797	2.37	2.34	-0.202	-1.1	-0.0632	0.138	-0.459	0.453	-0.959	0.473
GTACCAAGGTGAATAGGTCGATGATGAGTAGGCG	0.682	0.499	-0.251	0.484	-0.293	1.89	1.69	1.53	0.803	1.28	1.55	2.61	0.551	-0.172	1.08	0.477	0.109	1.13	0.983	2.01
CTCGAAAGGTCGGTTGAGGTGAGTCTACGGATAA	2.75	1.97	-0.215	1.29	-0.179	2.62	0.161	1.13	0.171	0.803	0.22	0.948	-0.0486	-0.386	1.13	3.39	-0.0836	2.2	-0.523	2.97
AGTCAAAGTTCACTAGGTAAAGTAAGATTCAGCT	5.11	4.89	2.94	2.95	0.968	4.53	7.12	6.14	3.45	5.45	1.8	4.56	0.983	1.74	2.43	3.9	2.63	3.07	1.41	4.74
